Inconclusive results are not listed. Where a call stands in place of a potency, no number is given. Active and inactive are the calls of the source. Calls follow the shape of the dose curve; as a rule, active = well fitted curve in the direction sought with a large enough effect; inconclusive = small, poorly fitted or top-dose-only effect, or another doubt; inactive = no such curve, though single readings can be large or run the other way. Starred links: 1 amine or outer side, 2 acyl side, 3 side chain; linkers in the order of their positions; H or OH if unused. Positions of bridges follow the written chain, without caps; N, C: chain ends. Non-standard residues stand in square brackets, D forms with d. Residues, ends and D or L forms follow the SMILES beside them. ξ: configuration not given here. *: point of attachment. X3 = C[C@@H](Oc1ccc([C@H](N[*:1])C(=O)[*:2])cc1)[C@]1(/C=C\C(=O)[*:3])CO1; d(aIle) = CC[C@H](C)[C@@H](N)C(=O)O; X2 = CC(C)[C@@H](O)C(C)C(=O)*; ξNMeF = CNC(Cc1ccccc1)C(=O)O; ξT = CC(O)C(N)C(=O)O; ξS = NC(CO)C(=O)O
Potency is read from the fitted curve at half-maximal effect.

A short description of the test: qHTS for inhibitors of Wild type Zika virus screened against the NCATS CANVASS Library (AID 1347396). Particulars: Vero cells, Zika virus CPE, CellTiter-Glo, 72 h; series mostly up to 45.9 µM. From the text:
Natural products and their derivatives continue to be wellsprings of nascent therapeutic potential. However, many laboratories have limited resources for biological evaluation, leaving their previously isolated or synthesized compounds largely or completely untested. To address this issue, the Canvass library of natural products was assembled (https://tripod.nih.gov/canvass), in collaboration with academic and industry researchers, for quantitative high-throughput screening (qHTS) across a diverse set of cell-based and biochemical assays. The pure (>85% purity by liquid chromatography/mass spectrometry [LC/MS]) Canvass library of 346 natural products were submitted by 45 academic laboratories and companies around the world. We collected pure natural products to circumvent deconvolution and structure elucidation due to time and resource limitations. The library was formatted into 1536-well plates and evaluated in 50 qHTS (in an 11-pnt concentration series) bioassays with broad scope of disease-relevant mechanisms. The resulting data set from 50 different assays was then systematically analyzed to identify overall trends and specific natural products with interesting biological activities. Reported herein are the results of each individual qHTS and their corresponding assay protocol. Vero cells were infected with wild type Zika virus and at 72 hours post-infection viral cytotoxicity was assayed using CellTiter Glo. National Center for Advancing Translational Sciences (NCATS), Rockville, MD National Institute of Health (NIH), Bethesda, Maryland
Zika virus infection assay protocol: 1. In a white-solid bottom 1536-well tissue culture plate (Corning 7494), 3 uL of Vero 766 cells derived (African Green Monkey) were dispensed using a Multidrop Combi (Thermo Fisher Scientific) at a final concentration of 1000 cells / well. 2. The assay plates were incubated overnight at 37C, 5% CO2, 95% humidity to acclimate and attach. 3. […] of compounds (in DMSO; columns 5-48) were pin transferred into the assay plates using the Kalypsis pin tool (Wako USA) equipped with a 1536-well pin heads. This yields a final concentration range of 0.001 - 77 uM. 4. In a biosafety cabinet, the desired MOI Zika virus was calculated and 2 uL of 2.5x Zika virus was dispensed into columns 1, 2 and 5 - 48 using the Multidrop Combi dispenser. Two microliters of media + vehicle was dispensed into columns 3 and 4 as positive controls (no infection, 100% inhibition). The assay plates were sealed with breathable film. 5. The assay plates were incubated for 72 hours at 37C, 5% CO2, 95% humidity. 6. In a biosafety cabinet, the seals were removed by Xpeel Automated Plate Seal Remover (Brooks Life Sciences) and 2.5 uL of CellTiter Glo reagent (Promega) was dispensed into the wells (columns 1 - 48, rows 1 - 32). 7. Luminescence signal was obtained via the ViewLux plate reader (Perkin Elmer) using the clear emission filter and 1x binning, 2 seconds exposure settings.
Background: In qHTS, concentration-response curves come from the screen itself.
As to `C=CC(C)(C)[C@@]12C[C@H]3C(=O)N/C(=C/c4cnc[nH]4)C(=O)N3[C@@H]1Nc1ccccc12`, the Potency result is “inactive”.
Turning to `C/C(=C\[C@H](C)C(=O)C[C@H](O)CC1CC(=O)NC(=O)C1)[C@@H]1OC(=O)/C=C/CC/C=C/C=C/[C@@H]1C`, the Potency result is “inactive”.
The same measure for `C/C=C(\C)C(=O)O[C@@H]1[C@@H](O)[C@@H]2O[C@H]3[C@H](O[C@@H](CCCCC)CCCCCCC(=O)CCC(=O)OC[C@@H](O2)[C@H]1OC(=O)/C=C/c1ccccc1)O[C@H](C)[C@H](OC(C)=O)[C@@H]3O`: “inactive”; for `C[C@]12CC(O)C3[C@@H](CCC4C[C@@H](O)CC[C@@]43CO)[C@@]1(O)CC[C@@H]2C1=CC(=O)OC1` (stereo partly specified): “inactive”.
The value for `COC1C(O)C(C)OC(OC2C(Oc3cccc4c(O)c5c(=O)oc6ccc(C)c7c(=O)oc(c34)c5c67)OC(C)C(O)C2O)C1O` (stereo unspecified) was “inactive”; that for `CC[C@H]1CN2CCc3c([nH]c4cccc(OC)c34)[C@@H]2C[C@@H]1/C(=C\OC)C(=O)OC` was “inactive”.
The value for `CC[C@@H]1CN2CCc3c([nH]c4cccc(OC)c34)[C@@H]2C[C@@H]1/C(=C\OC)C(=O)OC` was “inactive”; that for `CC[C@H](C)[C@H]1NC(=O)[C@@H](NC(=O)C(C)[C@H](O)C(C)C)[C@@H](C)OC(=O)C2COC(=O)CNC(=O)/C=C\[C@]3(CO3)[C@@H](C)Oc3ccc(cc3)[C@H](NC1=O)C(=O)N(C)C(Cc1ccccc1)C(=O)NC(C(C)O)C(=O)N2` (stereo partly specified) (X2-T[d(aIle)][X3][ξNMeF][ξT][ξS]; ester 1-C; linker 3-6 via G) was “inactive”; that for `C=CC(C)(C)[C@@]12C[C@H]3C(=O)N/C(=C\c4cnc[nH]4)C(=O)N3[C@@H]1Nc1ccccc12` was “inactive”.
On to `C[C@]12CCC3[C@@H](CC[C@@H]4C[C@@H](O)CC[C@]34CO)[C@@]1(O)CC[C@@H]2C1=CC(=O)OC1` (stereo partly specified), for which the Potency result was “inactive”.
The value for `C1=C2CCCN[C@H]2C2CC1[C@H]1CCCCN1C2` (stereo partly specified) was “inactive”; that for `C/C=C1/CN2CC[C@@]34c5ccccc5N(C)[C@@H]3[C@@H]2C[C@@H]1[C@H]4C(=O)OC` was “inactive”; that for `C/C=C1/CN2CC[C@]34C(=C(C(=O)OC)[C@H]1C[C@H]23)Nc1ccccc14` was “inactive”.
The same measure for `CC[C@]12C=CCN3CC[C@]4(C(=C(C(=O)OC)C1)Nc1ccccc14)[C@@H]32`: “inactive”.
The same measure for `CO[C@H]1[C@H](O[C@H]2CC[C@]3(C=O)[C@H]4CC[C@]5(C)[C@@H](C6=CC(=O)OC6)CC[C@]5(O)[C@@H]4CC[C@]3(O)C2)O[C@H](C)[C@H](O)[C@@H]1OC`: “inactive”; for `COC1=C(C2=C(OC)C(=O)c3cc4c(c(O)c3C2=O)C(=O)O[C@H](C)C4)C(=O)c2c(cc3c(c2O)C(=O)O[C@H](C)C3)C1=O`: “inactive”.
Consider `c1ccc2nc3c(cc2c1)[nH]c1ccccc13`, for which the Potency entry was “inactive”.
The same measure for `O[C@H]1C=C[C@@]23CCN(Cc4cc5c(cc42)OCO5)[C@@H]3C1`: “inactive”; for `C[N+](C)(C)CCc1c[nH]c2ccccc12`: “inactive”.
Take `CO[C@@]12c3c(C)cc(O)c4c(=O)occ(c34)C(=O)[C@@H]1[C@]13COC(=O)c4c(O)cc(C)c(c41)C(=O)[C@H]2[C@@H]3OC(C)=O`: the Potency result was “inactive”.
The value for `C[C@]12CC(O)C3[C@@H](CC[C@@H]4C[C@@H](O)CC[C@]34CO)[C@@]1(O)CC[C@@H]2C1=CC(=O)OC1` (stereo partly specified) was “inactive”.
The value for `CCCCC1CC[C@H]2CCCC(CCC)N12` (stereo partly specified) was “inactive”; that for `CC(C)CC1C(=O)O[C@H](C(C)C)C(=O)N(C)C(CC(C)C)C(=O)O[C@@H](C(C)C)C(=O)N(C)C(CC(C)C)C(=O)O[C@H](C(C)C)C(=O)N(C)C(CC(C)C)C(=O)O[C@@H](C(C)C)C(=O)N1C` (stereo partly specified) was 14.7 µM (active); that for `CCCC[C@@H]1CC[C@H]2CCCC(CCCO)N12` (stereo partly specified) was “inactive”.
The same measure for `CCCC[C@@H](C)/C=C1/CN2CCC[C@H]2[C@@](C)(O)[C@@H]1O`: “inactive”; for `CCC(=O)N[C@@H](C[C@H](C)C(Cl)(Cl)Cl)C(=O)N1C(=O)C=C(OC)[C@@H]1C[C@H](C)C(Cl)Cl`: “inactive”.
As to `CC[C@@H]1CN2CCC3(Nc4cccc(OC)c4C3=O)[C@@H]2C[C@@H]1/C(=C\OC)C(=O)OC` (stereo partly specified), the Potency entry was “inactive”.
The same measure for `CO[C@@H](/C=C/CC/C=C/C(=O)O)[C@@H](O)[C@H](C)/C=C(\C)[C@H](O)[C@H](C)C(=O)CCCC1CC(=O)NC(=O)C1`: “inactive”.
As to `CO[C@H]1C[C@H](O[C@H]2[C@@H](O)C[C@H](O[C@H]3CC[C@]4(C=O)[C@H]5CC[C@]6(C)C(C7=CC(=O)OC7)CC[C@]6(O)[C@@H]5CC[C@]4(O)C3)O[C@@H]2C)O[C@H](C)[C@H]1O[C@H]1C[C@@H](OC)[C@@H](O[C@@H]2O[C@H](CO)[C@@H](O)[C@H](O)[C@H]2O)[C@@H](C)O1` (stereo partly specified), the Potency result was “inactive”.
The same measure for `C=C[C@]12C=CCN3CC[C@@]4(c5ccccc5NC(=O)[C@@H]4C1)[C@@H]32`: “inactive”; for `C=C[C@H]1CN2CCc3c([nH]c4cccc(OC)c34)[C@@H]2C[C@@H]1/C(=C\OC)C(=O)OC`: “inactive”.

The record behind these values is PubChem BioAssay (NCATS).
